Among all 360,000 compounds or so, about 7,500 (2.1%) were called active. A call without a number means that no potency is given here. Roughly 20% stayed inconclusive and do not appear here. This is one part of a sample in which actives are shown more often than they occur. Unmarked numbers belong to inactive results. Calls come from the whole dose curve; as a rule, active = well fitted inhibition curve with a large enough effect; inconclusive = small, poorly fitted or top-dose-only effect, or effect the other way; inactive = flat fitted curve, though single readings scatter.
Potency is the fitted concentration of half-maximal effect.

This assay is described as follows: Nrf2 qHTS screen for inhibitors. Note: nearly all actives have a fitted effect of over 60% in size. To be noted: A549 ARE-Fluc reporter, luciferase luminescence, 18-24 h; series mostly up to 46 µM. Summed up: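 A549 ARE_Fluc cells (5000/well, 5% FBS OPTI-MEM) pre-incubated 2 h, then treated with compounds 18-24 h at 37C/5% CO2 in concentration-response. CellTiter-Fluor viability read first; BugLite luciferase luminescence after 15 min at room temperature gives Nrf2 activity.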
In general terms: In qHTS, concentration-response curves come from the screen itself.
Consider `Cc1cc(-c2ccc(C)c(S(=O)(=O)NCCCN(Cc3ccccc3)C(C)C)c2)on1`, for which the Potency entry is “inactive”. `COc1ccc(OC)c(NC(=O)CN2CCCN(Cc3cc(C)ccc3C)S2(=O)=O)c1`: the Potency entry was “inactive”.

In the case of `Cc1cc(C(=O)OCC(=O)N2C(C)CCCC2C)c2ccccc2n1` (stereo not drawn), the Potency was 18.4 µM (active). Consider `O=C(CN1C(=O)NC(Cc2ccccc2)(Cc2ccccc2)C1=O)NCC1CCCCC1`, for which the Potency is 23.1 µM (active). Regarding `COc1cccc(C(=O)Nc2ccc3oc(-c4ccc5ccccc5c4)nc3c2)c1`, the Potency entry was “inactive”. As to `CCC(=O)Nc1ccccc1-c1nc2ccccc2n(CC(=O)Nc2ccc(C)c(C)c2)c1=O`, the Potency result is “inactive”. The same measure, in the same setting: in the case of `COc1cccc(CNC(=O)CCC(=O)N2CC3CCCN3c3ccccc32)c1` (stereo not drawn) it was “inactive”; in that of `Cc1cc(C)c(-c2csc(NC(=O)CCCc3nc4ccccc4c(=O)[nH]3)n2)c(C)c1`, 9.2 µM (active); in that of `CC1CC(C)CN(CC(=O)N2c3ccccc3CCc3ccccc32)C1` (stereo not drawn), “inactive”. Turning to `COc1ccc(CNc2nc(-c3ccc(Cl)cc3)cc(C(F)(F)F)n2)cc1`, the activity change, negative = inhibition was 0.506% [at 9.27 µM].

With `OCCCNc1nc(-c2ccccc2)c2cc(Cl)ccc2n1`, the Potency entry was “inactive”. For the compound `Cc1c(C)n(Cc2ccc(Cl)cc2)c2ccc(C(=O)N3CCN(c4ccccc4F)CC3)cc12`, the Potency entry was “inactive”. Consider `O=C(c1ccncc1)N1CCN(S(=O)(=O)c2cc(C(F)(F)F)cc(C(F)(F)F)c2)CC1`, for which the Potency result is “inactive”. With `CCCCN(CC)CCCNC(=O)CS(=O)(=O)Cc1nc(-c2cccc(OC)c2)oc1C`, the Potency result was “inactive”. Consider `COc1cc(OC)cc(-c2c(-c3ccc(F)cc3)c3cc(-c4ccc5cc[nH]c5c4)ccc3n2C)c1`, for which the Potency result was “inactive”. On the same count and under the same terms, under `CC(C)c1cc(N=O)cc(C(C)C)c1O` stands “inactive”. As to `CC(=O)Nc1ccc(C(=O)CSc2nc3ccc(C)cc3[nH]2)cc1`, the Potency entry was “inactive”. The same measure, in the same setting: in the case of `O=C(Nc1ccc(N2CCOCC2)cc1)c1cccc(S(=O)(=O)N2CCOCC2)c1` it was “inactive”; in that of `CC[C@@]1(C(=O)OC)N[C@H](CN(C)C(C)=O)[C@@H]2C(=O)N(C)C(=O)[C@@H]21`, “inactive”; in that of `CC1CC(C)CN(c2oc(-c3ccc(OCc4ccc(Cl)cc4)cc3)nc2C#N)C1` (stereo not drawn), “inactive”. As to `Cc1ccccc1-c1cc(C(=O)NCC2CC2)n(CC2CC(c3cccnc3)=NO2)n1` (stereo not drawn), the Potency entry was “inactive”. For `COc1ccc(S(=O)(=O)N2CCCCCC2)cc1NC(=O)Cc1ccc(OC)c(OC)c1`, the Potency entry was “inactive”. On the same count and under the same terms, in the case of `O=C(NCc1ccc2c(c1)OCO2)c1cc([N+](=O)[O-])ccc1N1CCOCC1` it was “inactive”; in that of `O=C(C(c1ccccc1)c1ccccc1)N1CCN(CC(O)COc2ccccc2)CC1` (stereo not drawn), “inactive”; in that of `COc1ccc(-c2c(-c3cc(OC)cc(OC)c3)n(C)c3ccc(-c4ccn[nH]4)cc23)cc1`, 11.6 µM (active). Still for that read-out and setting: in the case of `Cc1ccc(-n2cnc3ncnc(-c4ccccc4)c32)cc1` it was “inactive”; in that of `COc1cc(/C=C/C(=O)Nc2ccc(OC)c(S(=O)(=O)N3CCOCC3)c2)ccc1OCC#N`, 9.2 µM (active). The same measure, in the same setting: under `Cc1nn(-c2nc(-c3ccccc3)cc(C(F)(F)F)n2)c(C)c1Cl` stands “inactive”.

Take `Cc1ccc(CNC(=O)CSc2c3c(nc4cc(Cl)ccc24)CCCC3)cc1`: the Potency result was “inactive”. For the compound `CN(C)C(=O)CCc1ccc2c3c([nH]c2c1)[C@]1(CCC2CCCC2)[C@@H](C(=O)N2CCOCC2)C[C@H](CC(=O)NCc2ccco2)C(=O)N1CC3`, the Potency result is “inactive”. On the same count and under the same terms, in the case of `Cc1ccc(SCC(=O)Nc2ccc3oc(-c4ccccc4C)nc3c2)cc1` it was “inactive”; in that of `CCOc1ccc(NC(=O)COC(=O)C2CCC(=O)N2)c([N+](=O)[O-])c1` (stereo not drawn), “inactive”. Consider `N#CN1CCC(NC(=O)c2ccc(F)cc2)CC1`, for which the Potency entry was “inactive”. The same measure, in the same setting: under `C=CCC[C@@H](Cc1ccc(F)cc1)C(=O)OC[C@H](Cc1c[nH]c2ccccc12)NC(=O)[C@@H](CC=C)CC(=O)N(CCO)Cc1ccccc1` stands 20.6 µM (active); under `O=[S+]([O-])(c1ccc(OC(F)(F)F)cc1)N1CCN([S+](=O)([O-])c2ccc3c(c2)OCCO3)CC1`, “inactive”; under `COc1cccc(-c2nnc3n(CCc4ccccc4)c(=O)c4ccccc4n23)c1O`, “inactive”. On the same count and under the same terms, under `COc1ccc(N2CCN(Cc3nc4c(c(=O)[nH]c(=O)n4C)n3Cc3ccc(Cl)cc3)CC2)cc1` stands “inactive”. The same measure, in the same setting: in the case of `CCOC(=O)/C(=N\Nc1ccccc1[N+](=O)[O-])c1csc(Nc2ccccc2)n1` it was 20.6 µM (active); in that of `CCCCOc1ccc(-c2ncc(C(=O)OCC)c(N)n2)cc1`, “inactive”; in that of `CCOC(=O)C1CCN(C(=O)CSc2c3c(nc4ccc(Cl)cc24)CCCC3)CC1`, “inactive”.

With `Cc1cccc(-n2ncc(C(=O)N3CCC(C)CC3)c2C2CCN(C(=O)OC(C)(C)C)CC2)c1`, the Potency entry was “inactive”. In the case of `COc1ccc(-c2ccc3c(c2)[C@@H]2C[C@H](N(C)S(=O)(=O)c4ccccc4)[C@H]([C@H](C)O)C(=O)N2CC3)cc1`, the Potency result was “inactive”. For `Cc1cccc(N=C2NC(=O)/C(=C/c3cn(C)c4ccccc34)S2)c1`, the Potency is 14.6 µM (active). As to `O=C(Nc1c(C(=O)N2CCN(c3ccc(F)cc3)CC2)oc2ccccc12)c1ccco1`, the Potency result was “inactive”.

Turning to `CCN(CC)CCn1c(N)c(S(=O)(=O)c2ccccc2)c2nc3ccccc3nc21`, the Potency result was “inactive”. The same measure, in the same setting: under `Cc1ccccc1NC(=O)Cn1c(=O)n(CC2CCC(C(=O)NCCc3ccccc3)CC2)c(=O)c2ccccc21` (stereo not drawn) stands “inactive”; under `CCN1CCC(O)(/C=C/c2ccc(C)cc2)C(C(=O)/C=C/c2ccc(C)cc2)C1` (stereo not drawn), “inactive”; under `Cc1ccc(NC(=O)NC(C)c2c(-n3cccc3)sc(C)c2C)c(C)c1` (stereo not drawn), 18.4 µM (active).

Take `O=C(Nc1cc(-c2ccccc2)nn1-c1ccccc1F)c1ccc([N+](=O)[O-])cc1`: the Potency is 20.6 µM (active).

On to `CCOC(=O)c1ccc(NC(=O)c2ncn(-c3ccccc3)n2)cc1`, for which the Potency result is “inactive”. The same measure, in the same setting: under `Cc1ccc(Nc2c(-c3ccc(N(C)C)cc3)nc3nc[nH]n23)cc1` stands “inactive”. On the same count and under the same terms, in the case of `COCC(=O)N(C)[C@H]1C[C@H]2c3cc(Oc4ccccc4C)ccc3CCN2C(=O)[C@H]1[C@H](C)O` it was “inactive”. The same measure, in the same setting: under `O=C(NCC1CCCO1)c1ccc(S(=O)(=O)Nc2ccc(F)cc2)cc1` (stereo not drawn) stands “inactive”; under `O=C(N/N=C/c1cccnc1)c1ccc(NC(=O)c2ccc(F)cc2)cc1`, “inactive”; under `CCCCCc1ccc(-c2cn(Cc3ccc4ccccc4c3)nn2)cc1`, “inactive”. With `CNC(=O)c1sc(Nc2ccc(OCc3ccccc3)cc2)nc1C`, the Potency is 20.6 µM (active). `COc1ccccc1NC(=O)c1sc2nc(C)c(C(=O)Nc3ccc(Cl)cc3)c(-c3ccc(Br)cc3)c2c1N`: the activity change, negative = inhibition is 6.36% [at 9.27 µM]. `NC1=NOC(=O)C1C1CCCCC1` (stereo not drawn): the Potency result is “inactive”. Consider `O=C(Nc1cccc(NC(=O)c2ccc(Br)cc2)c1)c1ccccc1`, for which the Potency result is “inactive”. Still for that read-out and setting: under `CCC(=O)Nc1ccc2nc(SCC(=O)N3CCc4ccccc43)sc2c1` stands “inactive”; under `CCCS(=O)(=O)N1CCC(n2c(C(F)(F)F)nc3cccnc32)CC1`, “inactive”. With `CCOc1ccc(NC(=O)c2c(NC(=O)Cc3ccccc3)sc3c2CCCCC3)cc1`, the Potency entry is “inactive”. Regarding `COc1ccc(Br)cc1/C=N/Nc1ccc(S(=O)(=O)Nc2ccccc2C(=O)O)cc1[N+](=O)[O-]`, the Potency result is “inactive”.

On to `O=C(NNC(=O)c1ccc(-c2ccccc2)cc1)Nc1ccccc1`, for which the Potency result was “inactive”. Same read-out and setting: under `Cc1cc2c(s1)c1cnn(Cc3c(F)cccc3Cl)c(=O)c1n2C` stands “inactive”; under `CC(=O)NCCNC(=O)c1cc(-c2cccc3ccccc23)nc2ccccc12`, “inactive”. The same measure, in the same setting: in the case of `N#CCSc1nc2c(c(=O)n1Cc1ccccc1)C1(CCCC1)Cc1ccccc1-2` it was “inactive”.

Consider `CN(C)c1nc(N)nc(CSc2ccccn2)n1`, for which the Potency entry was “inactive”. Regarding `CCCCCCn1c(CN2CCCCC2)nc2c1c(=O)n(C)c(=O)n2C`, the Potency entry is “inactive”. Consider `COc1ccc(N2C(=O)CS(=O)(=O)C23C(=O)N(Cc2ccc(C)cc2)c2ccccc23)cc1Cl` (stereo not drawn), for which the Potency result was “inactive”. Same read-out and setting: under `CN(C)c1ccc(C2N(C)C(=O)c3ccccc3N2C)cc1` (stereo not drawn) stands “inactive”; under `CCOC(=O)c1ccc(NC(=O)C2CC(=O)N(c3ccc4c(c3)OCCO4)C2)cc1` (stereo not drawn), “inactive”; under `O=c1[nH]cnc2c1c(-c1ccccc1)cn2-c1ccc(F)cc1`, 25.9 µM (active). As for `CCNS(=O)(=O)c1ccc(CCC(=O)N2CCN(c3ccc(OC)cc3)CC2)cc1`, the Potency entry was “inactive”. On the same count and under the same terms, in the case of `CCc1nn(CCCN2CCN(c3cccc(Cl)c3)CC2)c(=O)n1CCOc1ccccc1` it was 16.4 µM (active). `CCC1(C)Cc2c(sc3[nH]c(=S)n(Cc4ccccc4)c(=O)c23)CO1` (stereo not drawn): the Potency was 16.4 µM (active). Turning to `Cc1cccc(C)c1NC(=O)COC(=O)c1ccccc1O`, the Potency result is “inactive”.

Consider `CC(C)=C1SC(N2CCN(c3cccc(C)c3)CC2)=NC1=O`, for which the Potency is 23.1 µM (active).

With `Oc1ccc(Cl)cc1C1C=C(c2ccc3c(c2)OCO3)NC(c2c(F)cccc2Cl)N1` (stereo not drawn), the Potency result is “inactive”. Same read-out and setting: in the case of `Cc1cc(C)c(NC(=O)CSc2nc3ccncc3[nH]2)c(C)c1` it was “inactive”; in that of `Cc1ccc(NC(=O)C2CC(=O)N(c3ccc4c(c3)OCCO4)C2)cc1S(=O)(=O)N1CCCCCC1` (stereo not drawn), 5.8 µM (active). The same measure, in the same setting: in the case of `CCN(CCCNC(=O)c1cc(Nc2ccc(OC)cc2)nc2ccccc12)c1cccc(C)c1` it was “inactive”. As to `Cc1n[nH]c(C)c1S(=O)(=O)N1CCCC(C(=O)NCC2COc3ccccc3O2)C1` (stereo not drawn), the Potency result is “inactive”.

Consider `Cc1ccc(NC(=O)CCC(=O)N2CCC(c3ccccc3)=N2)cc1S(=O)(=O)N1CCCCC1`, for which the Potency entry was “inactive”. The same measure, in the same setting: under `COc1ccc(C(CNC(=O)c2cccc(NS(=O)(=O)c3ccc(C)c(F)c3)c2)N2CCCC2)cc1` (stereo not drawn) stands “inactive”; under `CCOC(=O)Cc1csc(SCC(=O)Nc2ccc(C)cc2F)n1`, “inactive”. The same measure, in the same setting: in the case of `O=C(COC(=O)c1c2c(nc3ccccc13)/C(=C\c1cccs1)CCC2)Nc1ccccc1Cl` it was “inactive”; in that of `COC(=O)c1c(NC(=O)CSc2nncs2)sc2c1CCCCC2`, 18.4 µM (active).

(Values after PubChem BioAssay AID504444 (National Center for Advancing Translational Sciences (NCATS), 2011).)
